The values below come from PubChem BioAssay (Tox21).

Molecules are shown by their SMILES. Several values for one entry are separate records, joined by “and”; a condition that tells them apart may be missing. Equal entries are not always repeated. Results filed as inconclusive are left out. The source holds several records for some structures; these can differ, active in one and inactive in another. Activity calls are given as the source filed them. Unless noted, calls come from the whole dose curve; as a rule, active = well fitted curve in the direction sought with a large enough effect in the repeat runs; inconclusive = weak or mixed curves; inactive = no such curve, though single readings can be large; an effect the other way counts as inactive or inconclusive.

The nature of assay [1]: qHTS assay to identify small molecule agonists of the hypoxia (HIF-1) signaling pathway - cell viability counter screen (AID 1224844; calls by dose curve; note: nearly all actives have a fitted effect of over 50% in size). The method in brief: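 Tox21 10K compounds were added to HRE-bla ME-180 cells (0.5% dialyzed FBS) and incubated 17 hrs at 37C; ATP-based CellTiter-Glo luminescence then reported cell viability in the same wells.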
In general terms: In qHTS, concentration-response curves come from the screen itself.

A short description of assay [2]: qHTS assay to identify small molecule agonists of H2AX (AID 1224845; active = well fitted activation curve with a large enough effect in the signal ratio in the repeat runs, not every such curve was filed as active; the % refers to the signal ratio). The method in brief: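 Wild-type CHO-K1 cells, plated overnight, exposed 3hr at 37C to 15 concentrations (0.76% DMSO final). Lysed, then HTRF anti-pH2AX (S139) cryptate and anti-H2AX-d2 antibodies, 24 hr room temperature; 665/620 nm emission read.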
The nature of assay [3]: qHTS assay to identify small molecule agonists of the hypoxia (HIF-1) signaling pathway (AID 1224846; active = well fitted activation curve with a large enough effect in the signal ratio in the repeat runs, not every such curve was filed as active; the % refers to the signal ratio). An outline of the steps:
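Steps: seed ME-180 HRE-bla cells (2,000/well, 0.5% dialyzed FBS); incubate 5 hrs at 37C; pin-transfer compounds or DMSO; incubate 17 hrs; add LiveBLAzer B/G substrate CCF4-AM; measure reporter activation by FRET.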

Assay [4] is described as follows: qHTS assay to identify small molecule antagonists of the estrogen related receptor (ERR) signaling pathway from Tox21 library (AID 1224848). Note: nearly all actives have a fitted effect of over 50% in size. Note: potency is the fitted concentration of half-maximal effect. An outline of the steps: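 ERR reporter cell line (from NTP) seeded 2,000 cells/well, rested 6 h at 37 C/5% CO2, then pin-dosed with compounds in DMSO. After 18 h at 37 C, ONE-Glo added; luminescence read after 30 min at room temperature.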

Assay [5] is described as follows: qHTS assay to identify small molecule agonists of the estrogen related receptor (ERR) signaling pathway from Tox21 library (AID 1224849; calls by dose curve; note: nearly all actives have a fitted effect of over 15% in size). Conditions: ERR reporter cell line, ONE-Glo luciferase, 18 h. An outline of the steps: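 Agonist signal is luciferase luminescence from an ERR reporter cell line treated 18 h at 37 C with DMSO-dissolved compounds, read 30 min after ONE-Glo addition at room temperature.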

Assay [6] in a line: qHTS RealTime-Glo MT Cell Viability Assay in HepG2 cells - 24 hour (AID 1224867). Note: nearly all actives have a fitted effect of over 50% in size. An outline of the steps:
(§1)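 Cells + NanoLuc/prosubstrate dispensed (600 cells/well) → 5 h at 37 C/5% CO2 → compounds in DMSO transferred → 40 h incubation at 37 C, luminescence read at 0, 8, 16, 24, 32, 40 h.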

The nature of assay [7]: qHTS RealTime-Glo MT Cell Viability Assay in HEK293 cells - 32 hour (AID 1224868). Note: nearly all actives have a fitted effect of over 50% in size. Note: potency is the fitted concentration of half-maximal effect. The method in brief:
(§2)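 Tox21 10K qHTS, HEK293, 600 cells/well, RealTime-Glo reagent co-dispensed with cells; 5 h preincubation, compound by pintool, 37 C, luminescence at 0–40 h.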

Assay [8] in a line: A CellTox Green Cytotoxicity Assay to monitor cytotoxicity in HEK293 cells - 0 hour (AID 1224869). Note: nearly all actives have a fitted effect of over 50% in size. The method in brief:
(§3)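 Cytotoxicity was tracked continuously in HEK293 cells by a DNA-binding dye excluded from viable cells. Compounds were transferred in DMSO 5 h after seeding; fluorescence was recorded at intervals up to 40 h.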

A short description of assay [9]: qHTS RealTime-Glo MT Cell Viability Assay in HepG2 cells - 40 hour (AID 1224870). Note: nearly all actives have a fitted effect of over 50% in size. An outline of the steps: (§4)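 HepG2 cells (600/well) mixed with RealTime-Glo MT reagent, settled 5 h at 37 C/5% CO2 before compound addition. Nonlytic NanoLuc luminescence from viable-cell prosubstrate reduction read repeatedly during 40 h treatment at 37 C.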
A short description of assay [10]: A CellTox Green Cytotoxicity Assay to monitor cytotoxicity in HEK293 cells - 40 hour (AID 1224871). Note: nearly all actives have a fitted effect of over 45% in size. The method in brief: as §3
Assay [11] in a line: qHTS RealTime-Glo MT Cell Viability Assay in HEK293 cells - 16 hour (AID 1224872). Note: nearly all actives have a fitted effect of over 50% in size. Note: potency is the fitted concentration of half-maximal effect. An outline of the steps:
as §2

Assay [12] can be described thus: qHTS RealTime-Glo MT Cell Viability Assay in HepG2 cells - 8 hour (AID 1224873). Note: nearly all actives have a fitted effect of over 55% in size. An outline of the steps: as §4
The nature of assay [13]: qHTS RealTime-Glo MT Cell Viability Assay in HEK293 cells - 40 hour (AID 1224874). Note: nearly all actives have a fitted effect of over 50% in size. Note: potency is the fitted concentration of half-maximal effect. Conditions: RealTime-Glo luminescence; max response: stronger effect = lower value. An outline of the steps:
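Nonlytic bioluminescent viability monitoring. HEK293 at 600 cells/well with reagent; 5 h settle; compound transfer by pintool; plates held at 37 C and read at set time points.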

Assay [14] can be described thus: A CellTox Green Cytotoxicity Assay to monitor cytotoxicity in HEK293 cells - 24 hour (AID 1224875). Note: nearly all actives have a fitted effect of over 45% in size. An outline of the steps: as §3
A short description of assay [15]: A CellTox Green Cytotoxicity Assay to monitor cytotoxicity in HepG2 cells - 16 hour (AID 1224876). Note: nearly all actives have a fitted effect of over 45% in size. An outline of the steps:
(§5)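 Real-time, homogeneous cytotoxicity readout: dead-cell DNA staining by CellTox Green in HepG2 monolayers, fluorescence measured at timed intervals up to 40 h of continuous compound exposure.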

A short description of assay [16]: qHTS RealTime-Glo MT Cell Viability Assay in HepG2 cells - 32 hour (AID 1224877). Note: nearly all actives have a fitted effect of over 55% in size. An outline of the steps: as §1
A short description of assay [17]: A CellTox Green Cytotoxicity Assay to monitor cytotoxicity in HepG2 cells - 40 hour (AID 1224879). Note: nearly all actives have a fitted effect of over 40% in size. Note: potency is the fitted concentration of half-maximal effect. An outline of the steps: as §5
Assay [18] can be described thus: qHTS assay to identify small molecule agonists of H2AX - cell viability counter screen (AID 1224847; calls by dose curve; note: top concentration of the series differs between compounds; nearly all actives have a fitted effect of over 30% in size). The method in brief:
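Wild-type CHO-K1 cells (10% FBS medium) were plated overnight at 37C, exposed to compounds at 15 concentrations for 3 hr at 37C (0.76% DMSO final), and viability was read as CellTiter-Glo luminescence after 30 min at room temperature.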

The target in assay [19] is Thyrotropin receptor (Homo sapiens) (UniProt P16473). The assay is described as follows: qHTS assay to identify small molecule agonists of the thyroid stimulating hormone receptor (TSHR) signaling pathway (AID 1224843; calls by dose curve; note: nearly all actives have a fitted effect of over 45% in size). The method in brief:
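TSHR-HEK293 cells in agonist mode, 30 min room-temperature step, then cAMP measured by competitive HTRF (cAMP-d2 with anti-cAMP cryptate) after 1 h at room temperature. Tested at 15 concentrations in triplicate.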
% is set by controls: 0 for no effect and ±100 for the full control effect.

Chain of Thyrotropin receptor (Homo sapiens) (P16473 whole entry, looked up): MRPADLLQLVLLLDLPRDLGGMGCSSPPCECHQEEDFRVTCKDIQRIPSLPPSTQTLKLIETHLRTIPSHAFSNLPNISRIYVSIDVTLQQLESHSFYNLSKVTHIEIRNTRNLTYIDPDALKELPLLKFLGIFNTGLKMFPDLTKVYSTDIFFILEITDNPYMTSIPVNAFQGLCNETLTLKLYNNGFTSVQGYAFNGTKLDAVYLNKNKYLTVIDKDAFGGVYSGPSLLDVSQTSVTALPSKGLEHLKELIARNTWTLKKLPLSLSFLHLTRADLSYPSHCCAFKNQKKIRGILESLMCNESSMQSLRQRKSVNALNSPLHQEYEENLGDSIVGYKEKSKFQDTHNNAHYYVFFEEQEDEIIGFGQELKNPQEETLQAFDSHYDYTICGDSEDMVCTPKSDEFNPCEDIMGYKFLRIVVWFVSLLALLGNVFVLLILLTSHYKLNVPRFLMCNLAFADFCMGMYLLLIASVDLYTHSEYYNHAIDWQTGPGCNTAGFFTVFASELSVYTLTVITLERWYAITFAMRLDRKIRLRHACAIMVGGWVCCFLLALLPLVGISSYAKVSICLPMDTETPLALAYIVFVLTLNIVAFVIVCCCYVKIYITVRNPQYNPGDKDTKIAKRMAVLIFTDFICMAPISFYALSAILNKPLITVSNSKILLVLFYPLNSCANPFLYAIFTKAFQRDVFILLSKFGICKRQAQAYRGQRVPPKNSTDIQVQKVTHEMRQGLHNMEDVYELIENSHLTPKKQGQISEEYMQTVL

As for `COC(=O)c1ccc(C=O)cc1`, the Potency entry in [1], in [2], in assay [4], in assay [7], in [8] and in [10] was “inactive” in each case. Also, the Potency entry in assay [11], in assay [14], in assay [15] and in assay [17] was “inactive” each time. For the same compound, the result in assay [3], in assay [6], in assay [9], in [12] and in assay [16] was inactive. Also, in [5] (at 92.4 µM (top of the series)), the activity change, positive = activation is -0.881% (inactive). Also, in assay [13], the max response was -13.1% (inactive) and 1.66% (inactive).
Turning to `NCCNc1cccc2ccccc12`, the Potency result in assay [1], in assay [2], in [18], in assay [8], in assay [10] and in [14] was “inactive” throughout. In assay [15], the Potency entry was “inactive”. Also, the call in [3], in [6], in assay [9], in assay [12] and in assay [16] was inactive. For the same compound, the Potency in assay [7] is 54.9 µM (active) and 53.6 µM (active) and inactive; in assay [11], 54.9 µM (active) and 47.8 µM (active) and inactive; in [13], 54.9 µM (active) and 53.6 µM (active); in [17] it was 53.6 µM (active) and inactive. For the same compound, in assay [13], the max response was 0.781% (inactive).
For the compound `CO[C@H]1C=CO[C@@]2(C)Oc3c(C)c(O)c4c(O)c(c(/C=N/N5CCN(C)CC5)c(O)c4c3C2=O)NC(=O)/C(C)=C\C=C[C@H](C)[C@H](O)[C@@H](C)[C@@H](O)[C@@H](C)[C@H](OC(C)=O)[C@@H]1C`, the Potency result in assay [19], in assay [1], in assay [18], in assay [8], in assay [10] and in assay [14] was “inactive” throughout. Also, the Potency entry in [17] is “inactive”. Also, the Potency in assay [4] is 48.8 µM (active) and 23.7 µM (active); in assay [7], 19.6 µM (active) and 9.88 µM (active); in [11], 6.96 µM (active) and 2.21 µM (active) and 21.3 µM (active); in assay [13], 22 µM (active) and 15.7 µM (active). The activity change, positive = activation in assay [5] (at 42.5 µM (top of the series)) is -25.2% (inactive) and -32.7% (inactive); in assay [5] (at 92.4 µM (top of the series)), -53.6% (inactive). The call in assay [6], in assay [9] and in assay [16] was inactive.
Take `CC1=NN(c2ccccc2)C(=O)C1`: the Potency entry in assay [19], in [1], in assay [2], in assay [18], in assay [7] and in assay [8] was “inactive” throughout. Moreover, the Potency result in assay [10], in assay [11], in assay [14], in assay [15] and in [17] was “inactive” each time. The compound was called inactive in assay [6], in [9], in assay [12] and in assay [16]. The max response in assay [13] is -0.0619% (inactive) and 3.79% (inactive) and -1.74% (inactive).
Regarding `O=c1c(-c2ccc(O)cc2)coc2cc(O)cc(O)c12`, the Potency entry in assay [19], in [1], in assay [18], in [8], in [10] and in [14] was “inactive” in each case. Besides, the Potency entry in [17] is “inactive”. Also, the outcome in assay [3], in assay [6], in [9], in [12] and in assay [16] was inactive. The Potency is 24.5 µM (active) in assay [7]; 21.9 µM (active) in assay [11]; 19.2 µM (active) and 19.5 µM (active) in assay [13].
As for `O=C1OC(c2ccc(O)cc2)(c2ccc(O)cc2)c2ccccc21`, the Potency result in assay [19], in assay [1], in [2], in [7], in assay [8] and in assay [10] was “inactive” in each case. The Potency entry in assay [11], in [14] and in assay [17] was “inactive” throughout. For the same compound, the result in assay [6], in [9], in assay [12] and in [16] was inactive. Also, the max response in assay [13] is -0.757% (inactive).
